# Source: PubChem BioAssay AID743269 (The Scripps Research Institute Molecular Screening Center, 2014)
# In all, about 370,000 compounds went through this assay and about 2,400 (0.65%) were called active. The sample holds actives, similar compounds and a random draw of the others, so the mix is not that of the screen. Values without a mark were called inactive.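 Rule for the calls: active = inhibition above the screen-wide mean plus 3 SD (cut at about 13% in these data); inactive = the rest.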
# System: HIV-1 integrase (with human LEDGF/p75)
# Experiment: blockers of LEDGF/p75-dependent integrase strand transfer – biochemical, TR-FRET, high throughput, primary screen (AID 743269);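 note: signal is the Cy5 over europium emission ratio at 671 and 618 nm; 0% = plate median of compound wells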
# Conditions: TR-FRET IN-LEDGF/p75 DNA integration, Eu/Cy5; at 3.7 µM; active compounds read high
row,Compound,inhibition
1,O=C(Nc1cccc2c1CCCC2)C1CCN(C(=O)NC2CCCCC2)CC1,-1.21%
2,COc1ccc(C(=O)C(C)OC(=O)c2cccc(S(=O)(=O)Nc3c(C)n(C)n(-c4ccccc4)c3=O)c2)cc1 (stereo not drawn),1.63%
3,CCOC(=O)[C@@]12CN(C(=O)OC(C)(C)C)CC=C1N(Cc1ccc(OC)cc1)C(=O)[C@H]2CC(=O)NCc1ccc(OC)c(OC)c1,-2.96%
4,CC1(C(=O)NCc2ccc3c(c2)OCO3)CCN1CCc1ccccc1 (stereo not drawn),3.29%
5,O=S1(=O)c2ccc(Br)cc2OC[C@@H](Cc2ccccc2)N1Cc1cn(Cc2ccco2)nn1,5.73%
6,CC1C(=O)N(Cc2cn(CC3CCCCC3)nn2)CCS(=O)(=O)N1Cc1ccc(-c2cccc(N(C)C)c2)cc1 (stereo not drawn),5.48%
7,CC1C(=O)N(Cc2cn(Cc3ccco3)nn2)CCS(=O)(=O)N1Cc1ccc(-c2cccc(CO)c2)cc1 (stereo not drawn),1.97%
8,Cc1ccc(S(=O)(=O)N(C)C)cc1NC(=O)COC(=O)C1COc2ccccc2O1 (stereo not drawn),1.74%
9,COc1ccc(Cn2cc(CN3CCS(=O)(=O)N(Cc4ccc(-c5cccc(Cl)c5)cc4)C(C)C3=O)nn2)cc1 (stereo not drawn),79.8% (active)
10,COc1cc(/C=C/C(=O)n2cnc3ccccc32)cc(OC)c1OC,-2.83%
11,O=C(NC1CCCCC1)N1CCc2[nH]c3ccccc3c2C1,35.1% (active)
12,COC(=O)[C@]12C[C@H](CC(=O)NCCCN3CCCC3=O)C(=O)N(CCc3ccc(OC)c(OC)c3)C1=C[C@H](COCc1ccccc1)O[C@@H]2C,-3.08%
13,Cc1cc(=O)oc2c3c(cc(OCC(=O)N[C@H](C(=O)O)c4ccccc4)c12)OC(C)(C)CC3,18.2% (active)
14,C[C@H](NC(=O)c1ccccc1Cl)C(=O)OCC(=O)N1CCN(c2ccccc2)CC1,1.43%
15,O=C(c1cccc(N2CCCC2=O)c1)N1CCOCC1,-4.51%
16,C[C@H]1CCC/C=C/C(=O)c2c(O)cc(O)cc2CC(=O)O1,-2.09%
17,CCc1ccccc1NC(=O)CSc1nnc(-c2cccs2)o1,1.45%
18,COC(=O)C1CN(Cc2ccc(F)cc2)CCS(=O)(=O)N1Cc1ccc(Cl)cc1 (stereo not drawn),-0.83%
19,CSc1ccc(-c2c(C#N)c(N)nc3c2c(C)nn3-c2ccccc2)cc1,-1.93%
20,O=C(NCCCn1ccnc1)c1cc(-c2ccccc2)on1,1.32%
21,CC[C@@H](CCC(=O)N(c1ccccc1)c1ccccc1)C1CC1,-0.47%
22,CN(C)Cc1cn(-c2ccc(-c3noc4c3C(=O)N(CC(=O)N3CCOCC3)CC4)cc2)nn1,-1.95%
23,O=C(O)C(CCc1ccccn1)c1ccccc1 (stereo not drawn),0.2%
24,Cc1cc(=O)n2[nH]c(-c3sccc3-n3c(C)ccc3C)cc2n1,55.6% (active)
25,O=S1(=O)c2c(NCc3ccco3)cccc2Oc2ccccc2CN1Cc1cn(Cc2cccc(C(F)(F)F)c2)nn1,-4.08%
26,Cc1c(Cl)cnc(NC(=O)COC(=O)C2CCCC2)c1Cl,3.73%
27,O=C(NC1CCCC1)C1CSCCS(=O)(=O)N1Cc1ccccc1 (stereo not drawn),0.83%

row,Compound,inhibition
1,O=C(OCC(=O)N1CCN(c2ccccc2)CC1)c1ccc([N+](=O)[O-])s1,16.4% (active)
2,Cc1ccc(C(=O)N(Cc2ccccn2)CC2CCCO2)cc1 (stereo not drawn),-1.5%
3,C=C1c2c(Cl)ccc(O)c2C(O)=C2C(=O)[C@]3(O)C(O)=C(C(N)=O)C(=O)[C@@H](N(C)C)[C@@H]3[C@@H](O)C12 (stereo partly drawn),68% (active)
4,COc1cc(-c2nnc(NC(=O)C3=COCCO3)o2)cc(OC)c1OC,5.65%
5,Oc1c(C=Nc2cccc3nsnc23)ccc2ccccc12,25.6% (active)
6,COC(=O)C[C@H]1CC[C@H]2[C@H](COc3ccc(NC(=O)C4CC4)cc3C(=O)N2C)O1,2.4%
7,CN(C)[C@H]1CCN(c2cccc3c2S(=O)(=O)N2CC[C@H](C2)O3)C1,2.98%
8,COc1ccccc1C1CC(=O)n2c(nc(-c3ccccc3)c2-c2ccccc2)S1 (stereo not drawn),-1.14%
9,Cc1cc2c(c(=O)n1C)C(C(C)C)C(C#N)=C(N)O2 (stereo not drawn),0.88%
10,O=C(Nc1cccc(Cl)c1)OC1CC2CC1[C@H]1CCCCN1[C@H]2Cc1ccccc1 (stereo partly drawn),-1.12%
11,Cc1cccc(NC(=O)C[C@H]2CC[C@H]3[C@@H](COc4ccc(NC(=O)Nc5ccccc5)cc4C(=O)N3C)O2)c1,1.61%
12,O=C(Nc1c(-c2ccccc2)nc2c(Br)cc(Br)cn12)c1ccco1,1.6%
13,C=CCN1C(=O)[C@H](CC(=O)N2CCN(C(=O)OCC)CC2)[C@@]2(C(=O)OCC)CCCC=C12,-0.39%
14,COc1c(O)cc2oc(-c3ccc(O)c(O)c3)cc(=O)c2c1O,34.7% (active)
15,COc1ccc(N2CCN(CCNS(=O)(=O)c3ccc(C(C)(C)C)cc3)CC2)cc1,1.13%
16,COC(=O)C1CN(CCc2ccccc2)CCS(=O)(=O)N1Cc1cccc(Cl)c1 (stereo not drawn),0.85%
17,COc1ccc(Cn2cc(COC(=O)N(C)Cc3ccccc3)nn2)cc1,2.21%
18,COc1ccc(C2CC(c3cccs3)=NN2c2nc(C)c(C(C)=O)s2)cc1OC (stereo not drawn),-0.06%
19,CC(C)CSc1nnc(-c2cccnc2)n1Cc1ccccc1,1.09%
20,COC(=O)[C@]1(C#N)CC(=O)N(CC2CCCCC2)[C@@H]1c1ccccc1,8.17%
21,CC(C)CNc1cccc2c1S(=O)(=O)N(Cc1cn(Cc3ccc(Cl)cc3)nn1)Cc1ccccc1O2,4.9%
22,CCc1c(-c2ccccc2)nc(N)c(C#N)c1-c1cccs1,0.5%
23,O=C(CSc1nc2ccccc2n1Cc1ccccc1)NNC(=S)Nc1ccccc1,5.2%
24,c1cncc(CNc2ccnc(-c3ccc4c(c3)OCO4)n2)c1,2.55%
25,COCCNC(=O)Nc1ccc2nc(-c3ccco3)c(-c3ccco3)nc2c1,90.1% (active)
26,COc1ccc([N+](=O)[O-])cc1NC(=O)COC(=O)/C=C/c1ccco1,-5.28%
